Several values for one entry are separate records, joined by “and”; a condition that tells them apart may be missing. Identical values can stand only once. Activity calls are given as the source filed them.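 Rule for the calls, unless noted: active = compounds whose cell count with miR-34 switched on is under 0.7 times the count with it off; inactive = the rest.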
Columns and labels:
[1] = liver-stage malaria parasite growth inhibition, primary screen, cell-based, HepG2, luciferase luminescence, HepG2 viability (AID 624349; in the data active = parasite load remaining mostly below about 12%, no sharp cut-off; inactive = mostly above about 10%;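 note: 100% = mean of DMSO negative control wells on the same plate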); details: P. berghei liver stage in HepG2, luciferase luminescence, concentration not given here; parasite load remaining: stronger effect = lower value; viability: measured here: HepG2 viability without parasites
[2] = sensitizers of A549 cells to miR-34 induction, primary screen, imaging, A549 dox-inducible miR-34, nuclei and caspase counts (AID 1347080); details: A549 miR-34 inducible, Hoechst nuclei count, 48 h
[3] = survival rescue of mitochondrial mutant cells in low glucose, primary screen, MELAS cybrids, Rieske KO mouse fibroblasts, CellTiter-Glo (AID 1508586;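 active = mean z-score across replicates of 1.96 or higher in either the MELAS or the Rieske mutant cell line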;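 note: z relative to plate mean and SD of compound and empty wells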)
[4] = viability rescue of complex I mutant cybrids, primary screen, cell-based, galactose medium, ATP luminescence (AID 1645843;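 active = z-score of at least 1.8 in each of two replicates, scored against plate mean and spread of sample wells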;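 note: positive z means more ATP and so rescue of galactose-driven cybrid death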); details: complex I mutant cybrid cells, 72 h, stronger effect = higher value
[5] = hESC survival regulators, cell-based (AID 493140; call rule not given here;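 note: cells exposed to compounds for four days before counting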); details: human embryonic stem cell survival screen; stronger effect = higher value
[6] = stronger effect = lower value, cell number ratio, induced over uninduced
[7] = measured here: relative caspase fold change +Dox/-Dox
[8] = measured here: total cells with miR-34 induction, stronger effect = lower value
[9] = measured here: total cells without miR-34 induction
[10] = MELAS cybrid survival, CellTiter-Glo 48 h, stronger effect = higher value
[11] = Rieske KO mouse fibroblast survival, CellTiter-Glo 72 h

SMILES	parasite load remaining [1]	viability [1]	fold change [2, 6]	fold change [2, 7]	cell count [2, 8]	cell count [2, 9]	z-score [3, 10]	z-score [3, 11]	z-score [4]	survival [5]
CN1C[C@H](C(=O)N[C@]2(C)O[C@@]3(O)[C@@H]4CCCN4C(=O)[C@H](Cc4ccccc4)N3C2=O)CC2c3cccc4[nH]cc(c34)C[C@H]21 (stereo partly drawn)	81.9% (inactive) and 39.4% (inactive)	69.3% and 96.5%	0.973 (inactive) and 0.855 (inactive)	1.1 and 1.21	7780 and 9120	8000 and 10700	-0.956 (inactive)	-0.402	0.325 (inactive)	
CC(=O)OC1C=C2C(Cl)=C[C@@H]3[C@H](CC[C@@]4(C)[C@H]3CC[C@]4(OC(C)=O)C(C)=O)[C@@]2(C)CC1 (stereo partly drawn)	9.03% (inactive)	64%	0.729 (inactive)	1.61	7220	9910	0.137 (inactive)	1.01	0.185 (inactive)	
CC[C@H]1OC(=O)[C@H](C)[C@@H](O[C@H]2C[C@@](C)(OC)[C@@H](O)[C@H](C)O2)[C@H](C)[C@@H](O[C@@H]2O[C@H](C)C[C@H](N(C)C)[C@H]2O)[C@](C)(O)C[C@@H](C)/C(=N/OCOCCOC)[C@H](C)[C@@H](O)[C@]1(C)O	72.6% (inactive)	69.5%	0.917 (inactive)	1.04	9160	9990	-0.295 (inactive)	-0.333	0.145 (inactive)	
C[C@H](C(=O)O)c1cccc(C(=O)c2ccccc2)c1	42.4% (inactive)	93%	0.744 (inactive)	1.59	7940	10700	-0.319 (inactive)	-0.518	0.4 (inactive)	115 (inactive)
CC(C)C[C@@H](NC(=O)[C@H](Cc1ccccc1)NC(=O)c1cnccn1)B(O)O	-0.325% (inactive)	1%	1.12 (inactive)	1.54	1190	1060	-1.11 (inactive)	0.911	-2.25 (inactive)	
CCC(=O)OCC(=O)[C@@]1(OC(=O)CC)[C@@H](C)C[C@H]2[C@@H]3CCC4=CC(=O)C=C[C@]4(C)C3(F)[C@@H](O)C[C@@]21C (stereo partly drawn)	19.5% (inactive)	67%	0.837 (inactive)	1.41	6650	7940	0.189 (inactive)	1.36	0.155 (inactive)	
O[C@H]1[C@H](O)[C@@H](O)[C@@H]2O[C@@H]2[C@@H]1O	29.7% (inactive)	72%	0.828 (inactive)	1.47	9740	11800	0.534 (inactive)	0.1	0.2 (inactive)	
CO/N=C(\C(=O)N[C@@H]1C(=O)N2C(C(=O)[O-])=C(C[N+]3(C)CCCC3)CS[C@H]12)c1csc(N)n1	37.1% (inactive)	100%	0.872 (inactive)	1.15	9480	10900	-0.344 (inactive)	0.0422	0.485 (inactive)	

Source: PubChem BioAssay
